tested on: HepG2-GM130-SQSTM1; assay: lowest phenotypically active concentration; higher = less potent; details: treatment time: 24 h
Outline: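 After 24 h at 0.3, 1, 3 or 9 µM, with four wells per treatment, fifteen gene-edited A549, HepG2 and WPMY1 reporter lines carrying BFP, GFP and RFP/FusionRed were imaged live. Each well's live-cell features were expressed relative to solvent control wells. Deviation required ≥3 of 4 wells past the 95th percentile of control Euclidean distances, and reproducibility a median replicate Pearson correlation over the 95th percentile of non-replicates. Phenotypic activity rested on both.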

Lowest phenotypically active concentration, 1 µM:
CC/C(=C(\CC)c1ccc(O)c(CN(CC)CC)c1)c1ccc(O)c(CN(CC)CC)c1
Cn1cc(C2=C(c3ccc(Cl)cc3Cl)C(=O)NC2=O)c2ccccc21
Cc1cc(Nc2ccc(NC(=O)c3ccc(Nc4ccnc5ccccc45)cc3)cc2)nc(N)n1

Lowest phenotypically active concentration, ≤ 0.3 µM:
O=C(NOCC1CC1)c1ccc(F)c(F)c1Nc1ccc(I)cc1Cl
CCCS(=O)(=O)Nc1ccc(F)c(C(=O)c2c[nH]c3ncc(Cl)cc23)c1F

Lowest phenotypically active concentration, 9 µM:
CC(C)COCC(CN(Cc1ccccc1)c1ccccc1)N1CCCC1 (stereo unspecified) [bepridil]
N#C/C(=C(/N)Sc1ccc(N)cc1)c1ccccc1C(F)(F)F
Cc1noc(C)c1Cn1cc(C#N)c2cc(Oc3ccc(NC(=O)[C@@H]4CCCN4)cc3)ccc21
COc1c(C=O)c(O)cc2c1C(=O)c1ccccc1C2=O [Damnacanthal]
COc1ccccc1OCCNCC(O)COc1cccc2[nH]c3ccccc3c12 (stereo unspecified) [Carvedilol]
CSc1ccc2c(c1)N(CCC1CCCCN1C)c1ccccc1S2 (stereo unspecified) [thioridazine]
Cc1noc(C)c1-c1ccc2c(c1)nc(CCc1ccc(OCCCN(C)C)cc1)n2CCN1CCOCC1

Lowest phenotypically active concentration, 3 µM:
C[C@H]1Oc2cc(cnc2N)-c2c(nn(C)c2C#N)CN(C)C(=O)c2ccc(F)cc21
O=S(=O)(c1cccc2cnccc12)N1CCCNCC1 [fasudil]
COc1cc(N2CCC(N)CC2)ccc1Nc1ncc(Cl)c(-c2c[nH]c3ccccc23)n1
Cc1ccc(NC2=CC(=O)c3sc(C)nc3C2=O)cc1 [Ryuvidine]
